Experimental findings from PubChem BioAssay are described below.

Each structure is given as a SMILES string. Activity calls are given as the source filed them. Unless noted, the rule behind the calls is not given here.

In assay [1] the test system is Wnt5a (protein binding on small-molecule microarray). Briefly: Wnt5a binders on small-molecule microarray, primary screen, biophysical, 635/667 nm fluorescence (AID 1142).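 Note: fluorescence read at 667 nm with signal to noise per printed feature.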 Conditions: 635 nm fluorescence, higher = more signal.
The nature of assay [2]: cell viability in Huh7 cells, primary screen, cytotoxicity control for HCV replication inhibitor project, CellTiter-Glo luminescence, basal, 48 h (AID 1143).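 Note: Huh7 hepatoma cells carrying a hepatitis C replication reporter with no stimulus; test concentration not given here.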 Particulars: Huh7 HCV replicon, higher = more signal, called active from +8 up or from −8 down.
Assay [3] can be described thus: P. aeruginosa biofilm formation inhibitors, primary screen, PAO1 strain, BacTiter-Glo luminescence, LB-PBS (AID 1144). Particulars: 12 h, higher = more signal.
Assay [4] is described as follows: CREB reporter modulators without forskolin, primary screen, cell-based, PC12, CRE-LacZ reporter, unstimulated (AID 1145). Conditions: no forskolin, luminescence, 4.5 h, higher = more signal, called active from +8 up or from −8 down.
The nature of assay [5]: CREB reporter modulators under forskolin, primary screen, cell-based, PC12, CRE-LacZ reporter, forskolin-stimulated (AID 1146).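 Note: PC12 cells with 6xCRE LacZ reporter stimulated by forskolin 10 µM; beta-galactosidase reporter signal reflecting CREB driven transcription.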 Conditions: luminescence, 4.5 h, higher = more signal, called active from +8 up or from −8 down.
Assay [6] deals with Streptavidin (Streptomyces avidinii) (UniProt P22629). Put plainly: streptavidin binders on small-molecule microarray, primary screen, artefact control for SMM compound annotation, biophysical, 635/667 nm fluorescence (AID 1147).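 Note: signal reflects streptavidin binding to arrayed compounds as a control protein.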 Particulars: streptavidin binding, higher = more signal.
The nature of assay [7]: small-molecule binders of probe aInhba, primary screen, biochemical, small-molecule microarray, 635/667 nm fluorescence (AID 1148).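 Note: score merges 667nm spot fluorescence with signal-to-noise for antibody binding to printed compounds.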 Conditions: higher = more signal.
The target of assay [8] is Torsin-1A (Homo sapiens) (UniProt O14656). Put plainly: torsin A binders from cell lysate, primary screen, small-molecule microarray, wild-type, 635/667 nm (AID 1149). Particulars: COS7 hTOR1A-WT lysate, 635 nm fluorescence, higher = more signal.
The target is the same in assay [9]. Briefly: small-molecule binders of mutant TOR1A in lysate, primary screen, cell lysate, small-molecule microarray, COS7 lysate, 635/667 nm fluorescence (AID 1150).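 Note: score pools 667 nm emission and signal to noise measuring lysate protein binding.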 Conditions: COS7 hTOR1A mutant lysate, 635 nm fluorescence, higher = more signal.
For assay [10], the system named is Sonic hedgehog protein (Shh). Briefly: small-molecule binders of Shh protein, primary screen, biochemical, small-molecule microarray, 635/667 nm fluorescence (AID 1151).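 Note: Shh protein binding to compounds spotted on small-molecule microarray slides; score combines spot fluorescence intensity with signal-to-noise across triplicate slides.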 Particulars: small-molecule microarray binding, 635 nm fluorescence; higher = more signal.
A short description of assay [11]: E. coli DRC41 culture turbidity changes, primary screen, E. coli filamentation inducer project, strain DRC41, OD650, 48 h (AID 1152).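 Note: E. coli MC1000 strain DRC41 lacking acrAB efflux pump and sulA.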 Particulars: E. coli DRC41 (acrAB sulA), higher = more signal, called active from +8 up or from −8 down.
Assay [12] is described as follows: small-molecule binders of probe aLefty1, primary screen, biochemical, small-molecule microarray, 635/667 nm fluorescence (AID 1153).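 Note: score merges spot fluorescence with signal-to-noise ratio from the scanned slide images.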 Particulars: higher = more signal.
Assay [13] can be described thus: PSAC antagonists in infected red cells, primary screen, cell-based, P. falciparum Indochina, OD700, 1 h (AID 1154). Particulars: P. falciparum Indochina infected RBC osmotic lysis, higher = more signal, called active from +8 up or from −8 down.
A short description of assay [14]: PSAC antagonists in infected red cells, primary screen, cell-based, P. falciparum Indochina, OD700, 2 h (AID 1155).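 Note: lysis reports solute entry through the parasite surface anion channel PSAC; channel blockers reduce lysis of infected cells.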 Conditions: P. falciparum Indochina infected erythrocytes, osmotic lysis OD700; higher = more signal, called active from +8 up or from −8 down.
Assay [15] can be described thus: osmotic lysis modulators in infected erythrocytes, primary screen, PSAC antagonist project, cell-based, P. falciparum Indochina, OD700, 3 h (AID 1156). Conditions: higher = more signal, called active from +8 up or from −8 down.
Assay [16] is described as follows: PSAC antagonists in infected red cells, primary screen, cell-based, P. falciparum Indochina, OD700, 18 h (AID 1157). Particulars: P. falciparum Indochina infected erythrocytes, osmotic lysis OD700, 18 h; higher = more signal, called active from +8 up or from −8 down.
Assay [17] is described as follows: modulators of S6 phosphorylation in cells, primary screen, cell-based, A549, cytoblot, luminescence, serum-stimulated (AID 1158).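 Note: serum-stimulated A549 lung adenocarcinoma cells; signal is phosphorylated S6 detected by cytoblot immunostaining with HRP secondary.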 Particulars: A549 phospho-S6 cytoblot, 5 h, higher = more signal.
In assay [18] the target is NADPH oxidase 2 (Homo sapiens) (UniProt P04839). Briefly: NOX2-dependent H2O2 signal modulators, primary screen, NOX inhibitor project, cell-based, HEK293-NOX2, PMA-stimulated, Amplex Red fluorescence (AID 1159). Note: test concentration not given here. Particulars: 45 min, higher = more signal, called active from +8 up or from −8 down.
In assay [19] the target is NADPH oxidase 4 (Homo sapiens) (UniProt Q9NPH5). Put plainly: NOX4-dependent H2O2 signal modulators, primary screen, NOX inhibitor project, cell-based, HEK293-NOX4, tetracycline-induced, Amplex Red fluorescence (AID 1160). Conditions: 45 min, higher = more signal, called active from +8 up or from −8 down.
The target in assay [20] is NADPH oxidase 5 (Homo sapiens) (UniProt Q96PH1). Put plainly: NOX5-dependent H2O2 signal modulators, primary screen, NOX inhibitor project, cell-based, HEK293-NOX5, Amplex Red fluorescence (AID 1161). Particulars: HEK293-NOX5, ionomycin, 45 min, higher = more signal.
NADPH oxidase 5 (Homo sapiens), sequence (Q96PH1 whole entry, looked up): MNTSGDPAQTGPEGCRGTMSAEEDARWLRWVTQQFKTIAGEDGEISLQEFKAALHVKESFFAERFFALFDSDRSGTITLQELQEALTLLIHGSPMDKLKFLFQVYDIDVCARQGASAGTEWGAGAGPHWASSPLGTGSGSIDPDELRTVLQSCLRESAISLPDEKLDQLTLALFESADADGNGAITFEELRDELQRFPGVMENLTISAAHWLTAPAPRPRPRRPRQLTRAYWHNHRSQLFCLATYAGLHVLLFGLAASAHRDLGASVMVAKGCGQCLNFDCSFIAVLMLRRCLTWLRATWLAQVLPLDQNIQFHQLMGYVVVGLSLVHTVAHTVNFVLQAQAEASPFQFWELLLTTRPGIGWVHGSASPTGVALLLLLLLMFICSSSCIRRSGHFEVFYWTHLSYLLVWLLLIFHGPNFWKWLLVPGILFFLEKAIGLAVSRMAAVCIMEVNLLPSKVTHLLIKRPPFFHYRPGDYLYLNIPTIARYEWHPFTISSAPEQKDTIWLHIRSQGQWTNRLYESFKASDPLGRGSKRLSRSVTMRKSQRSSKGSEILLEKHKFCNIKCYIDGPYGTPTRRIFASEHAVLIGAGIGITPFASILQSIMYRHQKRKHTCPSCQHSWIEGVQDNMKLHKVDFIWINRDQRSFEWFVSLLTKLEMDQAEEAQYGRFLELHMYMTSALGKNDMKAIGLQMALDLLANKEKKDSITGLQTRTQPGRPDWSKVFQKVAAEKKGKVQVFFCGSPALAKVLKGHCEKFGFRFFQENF

NADPH oxidase 2 (Homo sapiens), sequence (P04839 whole entry, looked up): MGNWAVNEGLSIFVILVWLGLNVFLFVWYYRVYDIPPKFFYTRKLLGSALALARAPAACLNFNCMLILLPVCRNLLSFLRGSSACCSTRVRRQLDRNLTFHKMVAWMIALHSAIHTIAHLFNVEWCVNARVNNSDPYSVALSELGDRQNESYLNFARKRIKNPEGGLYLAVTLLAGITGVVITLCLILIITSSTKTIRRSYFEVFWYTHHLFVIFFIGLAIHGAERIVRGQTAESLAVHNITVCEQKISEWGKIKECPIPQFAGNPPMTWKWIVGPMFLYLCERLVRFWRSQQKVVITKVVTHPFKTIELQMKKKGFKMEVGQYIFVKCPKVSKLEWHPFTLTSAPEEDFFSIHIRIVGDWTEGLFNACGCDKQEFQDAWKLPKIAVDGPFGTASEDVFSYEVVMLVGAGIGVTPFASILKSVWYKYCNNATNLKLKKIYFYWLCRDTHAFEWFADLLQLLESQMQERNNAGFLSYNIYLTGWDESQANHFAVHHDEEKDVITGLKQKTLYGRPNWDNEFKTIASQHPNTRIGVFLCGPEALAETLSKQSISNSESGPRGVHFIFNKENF
Torsin-1A (Homo sapiens), sequence (O14656 whole entry, looked up): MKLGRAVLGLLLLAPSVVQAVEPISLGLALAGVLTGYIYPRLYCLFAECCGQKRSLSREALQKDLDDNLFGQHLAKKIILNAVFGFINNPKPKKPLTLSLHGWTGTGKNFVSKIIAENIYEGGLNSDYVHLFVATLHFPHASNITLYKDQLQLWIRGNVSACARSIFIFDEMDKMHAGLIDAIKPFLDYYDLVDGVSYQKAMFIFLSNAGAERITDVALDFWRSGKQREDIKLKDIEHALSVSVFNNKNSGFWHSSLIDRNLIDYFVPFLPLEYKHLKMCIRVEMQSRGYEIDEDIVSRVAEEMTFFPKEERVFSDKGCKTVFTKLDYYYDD
Streptavidin (Streptomyces avidinii), sequence (P22629 whole entry, looked up): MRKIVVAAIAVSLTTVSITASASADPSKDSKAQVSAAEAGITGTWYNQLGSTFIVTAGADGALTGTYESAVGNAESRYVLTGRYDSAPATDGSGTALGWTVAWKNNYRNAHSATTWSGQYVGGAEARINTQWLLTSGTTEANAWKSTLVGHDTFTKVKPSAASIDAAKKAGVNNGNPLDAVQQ
NADPH oxidase 4 (Homo sapiens), sequence (Q9NPH5 whole entry, looked up): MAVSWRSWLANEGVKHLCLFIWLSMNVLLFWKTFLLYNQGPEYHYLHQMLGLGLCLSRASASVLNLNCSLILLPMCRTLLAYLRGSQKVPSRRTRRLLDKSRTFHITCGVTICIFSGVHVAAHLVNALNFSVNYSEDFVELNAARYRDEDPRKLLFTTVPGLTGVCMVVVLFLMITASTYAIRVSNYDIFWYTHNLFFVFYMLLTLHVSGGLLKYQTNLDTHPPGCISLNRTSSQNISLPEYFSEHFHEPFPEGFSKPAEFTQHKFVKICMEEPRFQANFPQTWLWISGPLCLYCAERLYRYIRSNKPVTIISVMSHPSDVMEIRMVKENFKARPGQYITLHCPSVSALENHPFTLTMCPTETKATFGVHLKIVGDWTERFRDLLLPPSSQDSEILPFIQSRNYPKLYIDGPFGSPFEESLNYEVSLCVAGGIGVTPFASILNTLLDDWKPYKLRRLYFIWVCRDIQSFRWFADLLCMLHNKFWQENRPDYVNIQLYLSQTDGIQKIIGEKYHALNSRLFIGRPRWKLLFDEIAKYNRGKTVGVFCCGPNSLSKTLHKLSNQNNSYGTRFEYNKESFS

In the case of `Cc1cc2c(nc1C)CCCCN2CC(O)CN1CCCc2nc(-c3ccc(Br)cc3)ccc21` (stereo not given), the composite z-score in [1] came to 0.0684; in assay [6], 0.639; in [7] it was 0.0541; in assay [8] it was 0.0636; in assay [9], 0.154; in assay [10], 1.1. For the same molecule, in [12], the composite z-score was 0.345. The z-score is 0.304 (inactive) in assay [2]; -0.708 (inactive) in assay [3]; 0.744 (inactive) in assay [4]; 0.597 (inactive) in assay [5]; 0.453 (inactive) in assay [11]; 4.88 (inactive) in assay [13]. The z-score in assay [14] was 0.0477 (inactive); in assay [15], 0.0577 (inactive); in assay [16], 0.148 (inactive); in assay [17], 0.75; in [18], 1.88 (inactive); in [19] it was 0.175 (inactive). This molecule registered a z-score in assay [20] of 0.616.
For the molecule `CC(=O)OC[C@H]1O[C@H](CC=NOC[C@@H](O)[C@H]2O[C@@H]3OC(C)(C)O[C@@H]3[C@H]2O)C=C[C@@H]1OC(C)=O`, the composite z-score is 0.0795 in [1]; 0.168 in [6]; -0.152 in assay [7]; -0.197 in assay [8]; 0.071 in assay [9]; -0.0919 in assay [10]. In addition, the composite z-score in [12] is 0.145. The z-score in assay [2] was 0.165 (inactive); in [3], -0.0289 (inactive); in assay [4], -1.3 (inactive); in assay [5], -0.521 (inactive); in [11] it was -1.11 (inactive); in [13] it was 0.466 (inactive). Further, the z-score in assay [14] was 0.274 (inactive); in assay [15], 0.0662 (inactive); in [16], 0.466 (inactive); in [17] it was -0.549; in [18] it was -0.462 (inactive); in assay [19] it was 0.136 (inactive). In assay [20], the z-score is -0.515.
On to `O=C1C2=CC[C@H]3C(=O)N(C[C@@H]4CCCO4)C(=O)[C@H]3[C@H]2[C@H](O)[C@@H]2O[C@H]12`, for which the composite z-score was 0.487 in assay [1]; 0.19 in assay [6]; -0.12 in [7]; 0.863 in [8]; 0.511 in assay [9]; -0.331 in assay [10]. Besides, the composite z-score in assay [12] is -0.0969. The z-score was -4.97 (inactive) in [2]; 0.846 (inactive) in assay [3]; 0.0664 (inactive) in assay [4]; 21.2 (active) in [5]; 0.194 (inactive) in [11]; -0.303 (inactive) in assay [13]. The z-score in [14] is 0.59 (inactive); in assay [15], -0.2 (inactive); in assay [16], 0.108 (inactive); in [17], 0.177; in [18], -1.35 (inactive); in [19] it was -0.219 (inactive). For the same molecule, the z-score in assay [20] turned out to be 0.271.
For the molecule `O=C1[C@H]2[C@H]3[C@H](O)[C@H](O)CC(=NOCc4ccccc4)[C@@H]3CC[C@H]2C(=O)N1c1cccc(Oc2ccccc2)c1`, the composite z-score in [1] was -0.0001; in assay [6] it was 0.0831; in assay [7], -0.024; in assay [8] it was 0.186; in assay [9], 0.0495; in [10], 1.03. The same molecule displayed a composite z-score in assay [12] of 0.082. In addition, the z-score was -0.558 (inactive) in assay [2]; 1.31 (inactive) in assay [3]; -0.658 (inactive) in assay [4]; 0.0169 (inactive) in assay [5]; 1.16 (inactive) in [11]; 2.88 (inactive) in [13]. The z-score is 1.72 (inactive) in assay [14]; 1.19 (inactive) in [15]; 0.845 (inactive) in [16]; -0.116 in [17]; -1.11 (inactive) in [18]; 0.735 (inactive) in assay [19]. The molecule also yielded a z-score in assay [20] of -1.18.
